# According to PubChem BioAssay (NCATS):
# Inconclusive results are not listed. Where a call stands in place of a potency, no number is given. The source made the active and inactive calls. Unless noted, the call rests on the fitted dose curve; in most records, active means well fitted curve in the direction sought with a large enough effect; inconclusive means small, poorly fitted or top-dose-only effect, or another doubt; inactive means no such curve, though single readings can be large; an effect the other way counts as inactive or inconclusive.
# Tests used:
# [1] = qHTS for differential inhibitors of proliferation of Plasmodium falciparum line 3D7 (AID 1876); further: potency means the concentration at half of the fitted maximal effect
# [2] = qHTS for differential inhibitors of proliferation of Plasmodium falciparum line W2 (AID 1883); details: Potency: Plasmodium falciparum W2 proliferation inhibition;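 further: potency means the concentration at half of the fitted maximal effect; parasites grown with compound for 72 h before lysis and staining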
# [3] = target: Ferritin light chain (Equus caballus) (UniProt P02791); test: qHTS Validation Assay for Identification of Novel General Anesthetics (AID 2323); further: series mostly up to about 77 µM
# Sequence of Ferritin light chain (Equus caballus) (P02791 2-175 limits assumed): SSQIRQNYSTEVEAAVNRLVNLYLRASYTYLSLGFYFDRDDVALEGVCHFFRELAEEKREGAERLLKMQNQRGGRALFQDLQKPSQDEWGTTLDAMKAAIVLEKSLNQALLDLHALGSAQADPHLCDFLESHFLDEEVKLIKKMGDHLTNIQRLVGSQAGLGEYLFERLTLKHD
# Method in brief: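 Apoferritin from horse spleen (10 uM) was mixed with 1-aminoanthracene at 50% saturation in PBS, then compounds were added. After 10 min at room temperature, fluorescence was read (ex 380 nm, em 535 nm) and normalized to free-probe and complex controls.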
# [4] = target: ATP-dependent DNA helicase Q1 (Homo sapiens) (UniProt P46063); test: qHTS Validation Assay for Inhibitors of RecQ-Like Dna Helicase 1 (RECQ1) (AID 2353)
# Sequence of ATP-dependent DNA helicase Q1 (Homo sapiens) (P46063 whole entry, looked up): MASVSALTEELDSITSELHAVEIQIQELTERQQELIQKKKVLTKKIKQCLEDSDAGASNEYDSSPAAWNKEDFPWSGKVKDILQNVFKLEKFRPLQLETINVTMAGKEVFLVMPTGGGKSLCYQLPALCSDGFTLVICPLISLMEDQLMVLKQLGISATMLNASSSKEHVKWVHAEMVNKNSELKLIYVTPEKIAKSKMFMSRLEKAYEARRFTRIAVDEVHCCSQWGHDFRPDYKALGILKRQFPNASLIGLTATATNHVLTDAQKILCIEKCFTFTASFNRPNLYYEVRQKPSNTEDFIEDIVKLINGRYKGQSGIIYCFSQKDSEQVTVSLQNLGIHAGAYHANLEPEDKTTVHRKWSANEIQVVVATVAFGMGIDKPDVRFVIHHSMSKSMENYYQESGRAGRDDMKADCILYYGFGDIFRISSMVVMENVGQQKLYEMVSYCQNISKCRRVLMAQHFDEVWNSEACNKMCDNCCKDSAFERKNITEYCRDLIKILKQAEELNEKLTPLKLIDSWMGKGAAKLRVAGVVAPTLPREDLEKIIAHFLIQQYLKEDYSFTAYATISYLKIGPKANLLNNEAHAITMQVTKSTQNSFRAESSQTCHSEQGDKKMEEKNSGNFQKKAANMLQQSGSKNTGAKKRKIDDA
# Method in brief: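 50 nM RECQ1T1 preincubated 15 min with compound in Tris pH 8.0 buffer with MgCl2, DTT, Tween-20 and 2.5 ug/ml poly(dI-dC); started with 200 nM TAMRA/BHQ-2 forked duplex and 2 mM ATP. Unwinding read as fluorescence (525/598 nm), two reads 2 h apart.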
# [5] = Cytometric Cell-Based qHTS for Inhibitors of the mTORC1 Signaling Pathway in MEF (Tsc2-/-, p53-/-) Cells (AID 2660);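 further: percent of cells above a phospho-rpS6 to PI ratio cutoff in each well; series mostly up to about 38 µM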
# Method in brief: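 Tsc2-/-, p53-/- MEFs (empty vector) exposed to compound 24 h at 37 C, fixed, stained with Alexa-488 anti-phospho-rpS6 Ser235/236 and propidium iodide. Acumen laser scanning; phospho-S6/PI ratio thresholded against 7.5 nM rapamycin, reported as % positive cells.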
# [6] = High Content Imaging Cell-Based qHTS for Inhibitors of the mTORC1 Signaling Pathway in MEF (Tsc2-/-, p53-/-) Cells (AID 2666);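 further: percent of cells scored positive for phospho-rpS6 Ser235/236 immunostaining by imaging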; further: potency means the concentration at half of the fitted maximal effect
# Method in brief: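 Read-out: % positive cells per well, with thresholds from highest- and lowest-signal wells, based on phospho-rpS6 (Ser235/236) intensity normalized to Hoechst nuclear stain. Cells: Tsc2-/-, p53-/- MEFs carrying empty vector; compound 24 hrs, 37 degree Celsius.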
# [7] = High Content Imaging Cell-Based qHTS for Inhibitors of the mTORC1 Signaling Pathway in MEF Cells (AID 2667); further: potency means the concentration at half of the fitted maximal effect
# Method in brief: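 MEF (Tsc2-/-, p53-/-, WT Tsc2 re-expressed); cpd 24 h, 37 °C; PFA fix; Alexa-488 anti-p-rpS6 Ser235/236, PI, Hoechst; IN Cell imaging; Hoechst/Alexa-488 intensity ratio; % active cells, thresholds set from rapamycin and DMSO wells.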
# [8] = Cytometry Cell-Based qHTS for Inhibitors of the mTORC1 Signaling Pathway in MEF cells (AID 2668); further: potency means the concentration at half of the fitted maximal effect
# Method in brief: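 Pathway inhibition in WT Tsc2-rescued Tsc2-/-, p53-/- MEFs is measured as the Alexa-488 phospho-rpS6 to propidium iodide intensity ratio after 24 hrs of compound at 37 degree Celsius. PI-stained cell number gives viability.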
# [9] = Validation screen for inhibitors of Lassa infection (AID 463096; calls by dose curve; further: potency means the concentration at half of the fitted maximal effect)
# [10] = target: Ubiquitin carboxyl-terminal hydrolase 2 (Homo sapiens) (UniProt O75604); test: qHTS Validation Assay for Inhibitors of Ubiquitin-specific Protease USP2a Using CHOP2 as the Reporter (AID 463106)
# Sequence of Ubiquitin carboxyl-terminal hydrolase 2 (Homo sapiens) (O75604 whole entry, looked up): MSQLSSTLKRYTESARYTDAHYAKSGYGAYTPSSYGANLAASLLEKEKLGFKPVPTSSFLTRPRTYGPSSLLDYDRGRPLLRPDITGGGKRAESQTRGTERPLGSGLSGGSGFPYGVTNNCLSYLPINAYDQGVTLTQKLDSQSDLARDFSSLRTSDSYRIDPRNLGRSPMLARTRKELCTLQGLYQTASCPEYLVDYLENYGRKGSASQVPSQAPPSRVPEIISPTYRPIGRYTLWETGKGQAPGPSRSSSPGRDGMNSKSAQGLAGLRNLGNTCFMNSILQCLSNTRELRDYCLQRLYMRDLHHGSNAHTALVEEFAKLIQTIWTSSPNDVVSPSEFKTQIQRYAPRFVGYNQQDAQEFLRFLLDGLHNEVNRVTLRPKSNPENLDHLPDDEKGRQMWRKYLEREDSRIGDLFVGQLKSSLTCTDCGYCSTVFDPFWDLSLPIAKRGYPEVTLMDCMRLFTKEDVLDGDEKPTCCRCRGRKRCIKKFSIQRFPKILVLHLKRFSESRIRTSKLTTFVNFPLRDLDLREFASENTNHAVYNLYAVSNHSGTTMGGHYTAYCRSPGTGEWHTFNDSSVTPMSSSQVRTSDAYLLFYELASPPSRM
# Method in brief: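 USP2 core (10nM final) was preincubated with compound for 30min at RT in 20mM Tris-HCl pH 8.0, 2mM CaCl2, 2mM beta-mercaptoethanol, 0.05% CHAPS. Ub-CHOP2 and reporter substrate (25nM each) were added, and fluorescence (Ex 485/Em 531nm) was read after 60min.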
# [11] = target: DNA polymerase III PolC-type (Bacillus subtilis (strain 168)) (UniProt P13267); test: qHTS Validation Assay for the Inhibitors of DNA Replication in Gram-Positive Bacteria (AID 485295);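 further: reconstituted holoenzyme with PolC plus beta clamp SSB and primase; PicoGreen fluorescence of double-stranded DNA made on primed circular M13 template; series mostly up to about 57 µM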
# Sequence of DNA polymerase III PolC-type (Bacillus subtilis (strain 168)) (P13267 whole entry, looked up): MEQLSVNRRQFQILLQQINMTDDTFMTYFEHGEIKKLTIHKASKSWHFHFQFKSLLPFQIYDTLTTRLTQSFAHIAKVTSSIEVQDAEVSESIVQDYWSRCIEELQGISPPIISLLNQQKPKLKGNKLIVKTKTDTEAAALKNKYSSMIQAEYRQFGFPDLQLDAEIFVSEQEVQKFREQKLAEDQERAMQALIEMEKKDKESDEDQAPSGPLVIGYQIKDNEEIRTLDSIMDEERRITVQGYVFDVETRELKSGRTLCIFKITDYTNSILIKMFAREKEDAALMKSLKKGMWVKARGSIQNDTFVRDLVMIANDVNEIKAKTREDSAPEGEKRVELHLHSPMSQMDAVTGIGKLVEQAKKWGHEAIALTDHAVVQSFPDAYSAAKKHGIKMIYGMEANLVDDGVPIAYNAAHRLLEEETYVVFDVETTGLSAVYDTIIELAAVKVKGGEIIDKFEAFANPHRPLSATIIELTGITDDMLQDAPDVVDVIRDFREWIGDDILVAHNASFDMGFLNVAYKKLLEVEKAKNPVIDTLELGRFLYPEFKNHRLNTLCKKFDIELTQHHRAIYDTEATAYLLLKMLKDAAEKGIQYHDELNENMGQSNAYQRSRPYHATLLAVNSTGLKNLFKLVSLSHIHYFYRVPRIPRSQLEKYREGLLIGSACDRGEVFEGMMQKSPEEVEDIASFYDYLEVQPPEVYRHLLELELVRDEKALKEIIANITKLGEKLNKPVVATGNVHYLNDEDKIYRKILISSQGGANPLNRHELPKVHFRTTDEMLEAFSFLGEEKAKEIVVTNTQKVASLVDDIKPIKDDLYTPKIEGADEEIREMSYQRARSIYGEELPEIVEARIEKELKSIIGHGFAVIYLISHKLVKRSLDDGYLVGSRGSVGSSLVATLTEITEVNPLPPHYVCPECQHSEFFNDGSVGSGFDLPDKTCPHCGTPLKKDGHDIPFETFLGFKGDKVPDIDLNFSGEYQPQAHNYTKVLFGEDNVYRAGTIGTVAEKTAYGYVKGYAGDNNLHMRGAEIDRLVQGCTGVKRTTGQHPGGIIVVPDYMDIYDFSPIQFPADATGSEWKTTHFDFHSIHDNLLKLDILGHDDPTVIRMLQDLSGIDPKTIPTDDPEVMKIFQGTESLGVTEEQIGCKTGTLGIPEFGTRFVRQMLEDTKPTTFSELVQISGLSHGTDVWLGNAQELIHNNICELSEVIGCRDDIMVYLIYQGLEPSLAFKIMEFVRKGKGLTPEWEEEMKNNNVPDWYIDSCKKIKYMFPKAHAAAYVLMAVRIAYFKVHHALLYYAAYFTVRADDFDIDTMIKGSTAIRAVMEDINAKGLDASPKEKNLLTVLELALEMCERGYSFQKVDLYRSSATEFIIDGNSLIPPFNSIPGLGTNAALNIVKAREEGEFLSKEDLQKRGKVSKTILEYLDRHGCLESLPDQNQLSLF
# Method in brief: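 Primed replication of single-stranded M13Gori by a four-protein B. subtilis holoenzyme is measured at room temperature. Double-stranded product is quantified by PicoGreen fluorescence after an EDTA stop; inhibition is scaled between DMSO and EDTA controls.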
# [12] = target: Tumor susceptibility gene 101 protein (Homo sapiens) (UniProt Q99816); test: qHTS Validation Assay for Iinhibitors of HIV-1 Budding by Blocking the Interaction of PTAP/TSG101 (AID 485342; calls by dose curve)
# Sequence of Tumor susceptibility gene 101 protein (Homo sapiens) (Q99816 whole entry, looked up, the tested form may be a part): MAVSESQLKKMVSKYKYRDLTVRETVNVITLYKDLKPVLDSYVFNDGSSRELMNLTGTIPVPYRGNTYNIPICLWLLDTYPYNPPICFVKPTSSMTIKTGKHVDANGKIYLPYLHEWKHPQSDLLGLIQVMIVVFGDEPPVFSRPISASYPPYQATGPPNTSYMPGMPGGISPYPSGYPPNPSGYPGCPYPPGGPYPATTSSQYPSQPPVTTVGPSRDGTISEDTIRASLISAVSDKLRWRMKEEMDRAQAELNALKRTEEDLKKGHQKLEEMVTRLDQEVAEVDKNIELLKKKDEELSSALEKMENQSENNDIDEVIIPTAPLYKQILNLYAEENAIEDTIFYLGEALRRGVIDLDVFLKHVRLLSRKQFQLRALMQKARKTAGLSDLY
# Method in brief: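 Fluorescence anisotropy measured PTAP-Tsg101 interaction. Final concentrations were 10 uM protein domain and 50 nM labeled peptide, equilibrated 20 min at room temperature.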
# [13] = qHTS Validation Assay to Find Inhibitors of Chronic Active B-Cell Receptor Signaling (AID 485345; active means well fitted curve in the direction sought with a large enough effect in the main read-out, with a control signal flat, not every such curve was filed as active)
# Method in brief: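 TMD8 ABC-DLBCL cells with dox-inducible green luciferase–IκBα fusion and red native luciferase; compounds 46 uM–3 nM, 4 h at 37C with doxycycline in 0.5% FBS IMDM. Green/red ratio normalized to basal and 10 uM MG-132.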
# [14] = qHTS Assay for Identification of Small Molecule Inducers of Hypoxia Response (AID 2120; active means well fitted curve in the direction sought with a large enough effect in the signal ratio, with a control signal flat, not every such curve was filed as active; the % refers to the signal ratio)
# Method in brief: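 HRE-bla ME-180 cells in Opti-MEM with 0.5% dialyzed FBS, pre-plated 4-5 h, then compound titration for 17 h at 37 degrees Celsius. CCF4 loaded 2.5 h at room temperature; 460/530 nm ratio gave %Activity and AC50 for induction.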
# [15] = qHTS for differential inhibitors of proliferation of Plasmodium falciparum line Dd2 (AID 1882); details: Potency: Plasmodium falciparum Dd2 proliferation inhibition; further: series mostly up to about 29 µM; nearly all actives have a fitted effect of over 65% in size
# Method in brief: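 Dd2-infected erythrocytes (0.3% parasitemia, 2.5% hematocrit final) incubated with compound 72 h at 37 C, 5% CO2; lysed with saponin/Triton buffer containing SYBR Green I, incubated overnight in the dark, then read by fluorescence (485/535 nm). Normalized to 0.29 uM artemisinin and DMSO.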
# [16] = qHTS for differential inhibitors of proliferation of Plasmodium falciparum line D10 (AID 1877);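 further: potency means the concentration at half of the fitted maximal effect; parasites grown with compound for 72 h before DNA staining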
smiles,measurement,setting,value
CNCCc1ccc(O)c(O)c1,Potency,[1],12.6 µM (active)
same,Potency,[2],10 µM (active)
same,outcome,[3],inactive
same,outcome,[4],inactive
same,Potency,[5],inactive
same,Potency,[6],inactive
same,Potency,[7],inactive
same,Potency,[8],inactive
same,Potency,[9],inactive
same,Potency,[10],inactive
same,Potency,[11],inactive
same,outcome,[12],inactive
same,outcome,[13],inactive
C1CCC(NC2CCCCC2)CC1,outcome,[14],inactive
CC(=O)[C@H]1CCC2C3CC[C@H]4C[C@H](O)CC[C@]4(C)C3CC[C@@]21C (stereo partly specified),Potency,[15],inactive
same,Potency,[2],10 µM (active)
same,outcome,[3],inactive
same,outcome,[4],inactive
same,Potency,[5],inactive
same,Potency,[6],inactive
same,Potency,[7],inactive
same,Potency,[8],inactive
same,Potency,[9],inactive
same,Potency,[10],inactive
same,outcome,[12],inactive
same,outcome,[13],inactive
Cc1c(C(=O)c2cccc3ccccc23)c2cccc3c2n1[C@H](CN1CCOCC1)CO3,Potency,[16],12.6 µM (active)
same,Potency,[2],4.47 µM (active)
same,outcome,[3],inactive
same,outcome,[4],inactive
same,Potency,[6],inactive
same,Potency,[7],18.5 µM (active)
same,Potency,[9],inactive
same,Potency,[10],inactive
same,outcome,[12],inactive
OCCCBr,outcome,[14],inactive
CC(=O)Oc1ccccc1C(=O)O,Potency,[9],inactive
CC1=C(/C=C/C(C)=C/C=C/C(C)=C/C(=O)O)C(C)(C)CCC1,Potency,[9],inactive
CC(C)(C)NCC(O)c1ccc(O)c(CO)c1 (stereo unspecified),Potency,[9],inactive
CCCCCCCCc1ccc(O)cc1,outcome,[14],inactive
CC(C)c1ccc2c(c1)c(SC(C)(C)C)c(CC(C)(C)C(=O)O)n2Cc1ccc(Cl)cc1,Potency,[9],inactive
C[C@@H](N)C1CCC(C(=O)Nc2ccncc2)CC1 (stereo partly specified),Potency,[9],inactive
CC(C)C[C@H](NC(=O)[C@@H](O)[C@H](N)Cc1ccccc1)C(=O)O,Potency,[9],inactive
Nc1ccc(Cl)cc1,outcome,[14],inactive
O=C(O)COc1ccccc1,outcome,[14],inactive
CCOP(=O)(NC(C)C)Oc1ccc(SC)c(C)c1 (stereo unspecified),outcome,[14],inactive
NCCS,Potency,[9],inactive
COC(=O)[C@@H](N)CCCN=C(N)N[N+](=O)[O-],Potency,[5],inactive
same,Potency,[6],inactive
same,Potency,[7],inactive
same,Potency,[8],inactive
same,Potency,[10],inactive
same,Potency,[11],inactive
same,outcome,[12],inactive
same,outcome,[13],inactive
CC(C[N+](C)(C)C)OC(N)=O (stereo unspecified),Potency,[9],inactive
CCn1cc(C(=O)O)c(=O)c2cc3c(cc21)OCO3,outcome,[3],inactive
same,Potency,[9],inactive
NCCCC(N)(C(=O)O)C(F)F (stereo unspecified),Potency,[9],inactive
CC(C)(O)C(=O)Nc1ccc([N+](=O)[O-])c(C(F)(F)F)c1,outcome,[14],inactive
c1ccc(C2(c3ccccc3)CC2C2=NCCN2)cc1 (stereo unspecified),Potency,[5],inactive
same,Potency,[6],inactive
same,Potency,[7],inactive
same,Potency,[8],inactive
same,Potency,[10],inactive
same,Potency,[11],inactive
same,outcome,[12],inactive
same,outcome,[13],inactive
COC(C)(C)CCCC(C)C/C=C/C(C)=C/C(=O)OC(C)C (stereo unspecified),outcome,[14],inactive
C=CC(=O)NCNC(=O)C=C,outcome,[14],inactive
CCCCOC(=O)c1ccccc1C(=O)OCc1ccccc1,outcome,[14],inactive
O=C(N[C@H]1CN2CCC1CC2)c1ccc(Cl)cc1,Potency,[5],inactive
same,Potency,[6],inactive
same,Potency,[7],inactive
same,Potency,[8],inactive
same,Potency,[10],inactive
same,outcome,[12],inactive
same,outcome,[13],inactive
O=[N+]([O-])c1c2ccccc2cc2ccccc12,outcome,[14],inactive
C/C=C(/C)C(=O)O[C@H]1C(C)=C2[C@H]([C@@H]1OC(=O)CCCCCCC)[C@@](C)(OC(C)=O)C[C@H](OC(=O)CCC)[C@@]1(O)[C@H]2OC(=O)[C@@]1(C)O,Potency,[6],26.1 nM (active)
same,Potency,[7],0.0037 µM (active)
same,Potency,[8],8.3 nM (active)
same,Potency,[10],inactive
same,outcome,[12],inactive
CC[C@@H](C(N)=O)N1CCCC1=O,Potency,[5],inactive
same,Potency,[6],inactive
same,Potency,[7],inactive
same,Potency,[8],inactive
same,Potency,[10],inactive
same,outcome,[12],inactive
same,outcome,[13],inactive
CCN1CCc2nc(N)oc2CC1,Potency,[9],inactive
CC(C)(Sc1ccc(CCN(CCCCC2CCCCC2)C(=O)NC2CCCCC2)cc1)C(=O)O,Potency,[9],inactive
CCOCCOC(C)=O,outcome,[14],inactive
CCN(CC)CCNC(=O)c1ccc(NC(C)=O)cc1,Potency,[9],inactive
CCc1c(C)[nH]c2c1C(=O)C(CN1CCOCC1)CC2 (stereo unspecified),Potency,[9],inactive
CS(=O)(=O)Nc1ccc([N+](=O)[O-])cc1Oc1ccccc1,Potency,[9],inactive
CN[C@@H](C)[C@H](O)c1ccccc1,outcome,[3],inactive
same,outcome,[4],inactive
same,Potency,[9],10 µM (active)
c1cc2ccc3cccc4ccc(c1)c2c34,outcome,[14],inactive
